# Laboratory results taken from PubChem BioAssay AID2279 (Southern Research Specialized Biocontainment Screening …, 2010).
# Measured potencies and affinities stand elsewhere. Calls of active or inactive are those of the source. How the calls were made is not given here.
# Experiment: HIV-1 Env-mediated cell fusion inhibitors, dose response, CCR5-tropic Env (AID 2279)
# Conditions: CCR5-tropic HIV-1 Env, reporter read-out; series mostly up to 50 µM
row,Structure (SMILES),outcome
1,Cc1cc(Cl)ccc1OC(C)C(=O)Nc1ccc(S(=O)(=O)Nc2cnc3ccccc3n2)cc1 (centres undefined),inactive
2,CCN1C(=O)/C(=C\c2ccc(-c3ccc([N+](=O)[O-])cc3OC)o2)SC1=Nc1cccc(C(=O)O)c1,inactive
3,CC(C)c1ccc(OCC(=O)Nc2cccc(C(=O)Nc3ccccc3C(=O)O)c2)cc1,inactive
4,COc1cc(OC)c2c(O)c3c(c(-c4c5c(c(O)c6c(OC)cc(OC)cc46)CO[C@@H](C)[C@H]5O)c2c1)[C@H](O)[C@H](C)OC3,inactive
5,CSc1nc(SCC(=O)O)c2sc3nc(-c4ccccc4)c4c(c3c2n1)CCC4,inactive
6,COc1ccc(/C=N/NC(=O)c2[nH]c3ccc(Br)cc3c2-c2ccccc2)c(C(=O)O)c1OC,inactive
7,Cc1cccc(OCC(=O)Nc2ccc(C(=O)Nc3ccccc3C(=O)O)cc2)c1C,inactive
8,N#Cc1c(-c2ccccc2)nc(SCC(=O)N2c3ccccc3Sc3ccccc32)[nH]c1=O,inactive
9,O=C(O)CCN1C(=O)/C(=C\c2cccc(Oc3ccccc3)c2)SC1=S,inactive
10,CCS(=O)(=O)C1=NSC2=NC(=O)/C(=C\c3ccc(OS(=O)(=O)c4ccccc4)c(OC)c3)C(=N)N21,inactive
11,COc1ccc(NS(=O)(=O)c2ccc3c(c2)[C@H]2C=CC[C@H]2[C@@H](c2ccc(C(=O)O)cc2)N3)cc1,inactive
12,O=C(COc1ccc2ccccc2c1)Nc1cccc(C(=O)Nc2ccccc2C(=O)O)c1,inactive
13,COc1ccc(/C=C2/SC(=S)N(CC(=O)O)C2=O)cc1OCc1ccc(Cl)cc1,inactive
14,O=C(O)c1ccc(NS(=O)(=O)c2ccc3c(c2)C2C=CCC2C(c2ccccc2F)N3)cc1 (centres undefined),inactive
15,Cc1c(Cl)cccc1NS(=O)(=O)c1ccc2c(c1)C1C=CCC1C(c1ccc(C(=O)O)cc1)N2 (centres undefined),inactive
16,CCOc1cc(/C=N/NC(=O)c2ccc(-c3csc(Nc4ccc(C)cc4)n3)cc2)ccc1OCC(=O)O,inactive
17,O=C(O)c1cc(-c2ccc(/C=C3\NC(=O)N(c4ccc(Cl)cc4)C3=O)o2)ccc1Cl,inactive

row,Structure (SMILES),outcome
1,Cc1c(CCC(=O)O)c(=O)oc2c(C)c3occ(-c4ccc(Br)cc4)c3cc12,inactive
2,O=C1NN(c2ccc(Cl)c(Cl)c2)C(=O)/C1=C/c1ccc(-c2ccccc2C(=O)O)o1,inactive
3,O=C(CCCN1C(=O)/C(=C/c2cccs2)SC1=S)Nc1ccc(O)c(C(=O)O)c1,inactive
4,O=C(O)c1[nH]c2ccccc2c1C(c1cc(Cl)cc([N+](=O)[O-])c1O)c1c(C(=O)O)[nH]c2ccccc12,inactive
5,CCOc1cc(/C=N/N=C2/NC(=O)C(CC(=O)O)S2)ccc1OCc1ccc(Cl)cc1 (centres undefined),inactive
6,CCCCCNC(=O)c1ccc2c(=O)[nH]c3c(C(=O)NCC4CCCO4)sc(=S)n3c2c1 (centres undefined),inactive
7,Cc1ccc(NS(=O)(=O)c2ccc(N/N=C/c3ccccc3OCC(=O)O)c([N+](=O)[O-])c2)c(C)c1,inactive
8,CC(C)(C)CC(C)(C)c1ccc(OCC(=O)N/N=C/c2ccc(S(=O)(=O)O)o2)cc1,inactive
9,COc1ccc(NC(=O)c2c[nH]n3c(=O)cc(C4CCN(C(=O)OC(C)(C)C)CC4)nc23)cc1Cl,inactive
10,O=C1NN(c2ccc(F)c(Cl)c2)C(=O)/C1=C\c1cccc(OC(=O)c2cccs2)c1,inactive
11,O=C1N=c2ccc(Br)cc2=C1c1sc(=S)n(NS(=O)(=O)c2ccccc2)c1O,inactive
12,O=C(NCc1ccccc1)c1ccc2c(=O)[nH]c3c(C(=O)NCC4CCCO4)sc(=S)n3c2c1 (centres undefined),inactive
13,CCOC(=O)C1=C(C)N=c2s/c(=C/c3ccc(OCC(=O)O)cc3)c(=O)n2C1c1ccc(SC)cc1 (centres undefined),inactive
14,O=C(NC(=S)Nc1ccccc1C(=O)O)c1ccc(-c2ccc(Br)cc2)o1,inactive
15,CCOc1cc(/C=C2/C(=N)N3C(=NC2=O)SN=C3S(C)(=O)=O)ccc1OS(=O)(=O)c1ccccc1,inactive
16,CCCOc1ccc(C2C(C(=O)c3cc4ccccc4o3)=C(O)C(=O)N2c2cc(C)on2)cc1 (centres undefined),inactive
17,CCc1ccc(/C=C2\SC(=S)N(CCCC(=O)Nc3ccccc3C(=O)O)C2=O)cc1,inactive
